In publication PMC4336329 (PLoS ONE, 2015):
The campaign covered roughly 310,000 compounds. About 14,000 (4.5%) showed an effect of 50% or more. Effects have a minus sign here. Only a selection was taken, and strong results are over-represented in it overall.

molecular target: human ether-à-go-go-related gene (hERG) potassium channel (human, UniProt Q12809); test: primary screen, population patch clamp on CHO cells stably expressing hERG; higher = less effect of the substance
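Also: peak tail current of the secondary pulse compared with the same well before compound.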

Chain of human ether-à-go-go-related gene (hERG) potassium channel (Q12809 whole entry, looked up): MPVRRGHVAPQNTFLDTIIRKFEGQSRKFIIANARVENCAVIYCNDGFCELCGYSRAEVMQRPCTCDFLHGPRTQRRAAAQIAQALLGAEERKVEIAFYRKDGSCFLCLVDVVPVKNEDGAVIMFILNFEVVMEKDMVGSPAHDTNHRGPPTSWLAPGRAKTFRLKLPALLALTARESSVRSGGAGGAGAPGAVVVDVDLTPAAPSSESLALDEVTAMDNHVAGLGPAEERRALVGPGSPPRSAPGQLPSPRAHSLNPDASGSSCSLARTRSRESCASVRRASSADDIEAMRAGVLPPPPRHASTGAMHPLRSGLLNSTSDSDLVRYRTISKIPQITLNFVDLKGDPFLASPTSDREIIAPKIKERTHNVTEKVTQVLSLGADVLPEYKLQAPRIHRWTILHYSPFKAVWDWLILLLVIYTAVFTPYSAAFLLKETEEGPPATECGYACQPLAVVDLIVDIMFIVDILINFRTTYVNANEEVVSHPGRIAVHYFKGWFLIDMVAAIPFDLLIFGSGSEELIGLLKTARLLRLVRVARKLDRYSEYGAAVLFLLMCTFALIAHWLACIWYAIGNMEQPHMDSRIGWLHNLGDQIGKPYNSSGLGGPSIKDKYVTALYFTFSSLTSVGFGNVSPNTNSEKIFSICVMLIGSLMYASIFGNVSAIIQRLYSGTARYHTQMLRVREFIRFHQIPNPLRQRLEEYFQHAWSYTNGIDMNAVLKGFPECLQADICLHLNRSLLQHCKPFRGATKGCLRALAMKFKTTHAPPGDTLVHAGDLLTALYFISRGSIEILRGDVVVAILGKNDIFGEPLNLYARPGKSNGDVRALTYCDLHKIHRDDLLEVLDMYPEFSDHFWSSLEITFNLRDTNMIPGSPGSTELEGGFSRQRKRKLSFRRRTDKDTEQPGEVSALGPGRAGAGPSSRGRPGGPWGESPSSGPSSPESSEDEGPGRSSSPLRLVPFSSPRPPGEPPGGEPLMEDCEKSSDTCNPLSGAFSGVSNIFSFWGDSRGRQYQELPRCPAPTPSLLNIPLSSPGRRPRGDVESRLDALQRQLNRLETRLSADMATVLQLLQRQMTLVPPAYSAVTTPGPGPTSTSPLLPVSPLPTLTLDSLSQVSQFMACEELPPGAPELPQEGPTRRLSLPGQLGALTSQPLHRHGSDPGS

SMILES | hERG current change (%, negative = inhibition) at 10uM [%]
O=C(Nc1ccc(C(=O)N2CCOCC2)cc1)c1cccs1 | 19.7
CCOC(=O)c1ccc(NC(=O)c2ccc(NC(=O)C3CCCO3)cc2)cc1 (centres unmarked) | 17
COc1ccc(C(=O)Nc2ccc(N3CCN(C)CC3)cc2)cc1OC | -11.9
COc1ccc(CN(C(=O)c2nsc(Cl)c2Cl)C(C(=O)NC2CCCC2)c2ccc(C)cc2)cc1 (centres unmarked) | -12.4
CCCC1CCC(=C(C#N)C(N)=O)CC1 (centres unmarked) | -32.8
Cc1ccc2nc(Cl)c3cc(C(=O)N(CCN(C)C)Cc4ccco4)sc3c2c1 | -39.8
O=C1CCCCCN1Sc1ccccc1 | 12
Clc1ccccc1/C=C/c1nc(-c2cccnc2)no1 | 6.16
COc1ccc(C(=O)NCC(=O)OCC(=O)c2ccc(Cl)cc2)cc1OC | -58.6
CC(C)CCNC(=O)CN(C(=O)CCC(=O)Nc1nccs1)c1ccc2c(c1)OCCO2 | -4.45
Cc1ccc(S(=O)(=O)NC(CC(C)C)C(=O)N2CCN(C/C=C/c3ccccc3)CC2)cc1 (centres unmarked) | -21.3
COc1ccc(S(=O)(=O)NCC(=O)N(CC(=O)NCc2ccco2)Cc2ccc(F)cc2)cc1 | 1.94
CCCCn1c2c(c(=N)c3c1CCC3)CCC2.I | -2.48
Cc1nn(C(=O)c2cccnc2)c(C)c1C | 0.855
C=CC(C)(C)c1[nH]cnc1/C=C1\NC(=O)C(C(C)C)NC1=O (centres unmarked) | 3.54
COCCN(Cc1ccccc1)C(=O)c1cccc(S(=O)(=O)N2CCN(c3ccccc3)CC2)c1 | -52.8
COc1ccc(C(=O)N2CC3(C)C4CCC3(C)C2(C#N)C4)cc1OC (centres unmarked) | 4.65
Cc1ccc(F)cc1NC(=O)c1sc2ncn(CC(=O)N3CCN(c4ccccn4)CC3)c(=O)c2c1C | -5.06
COC(=O)CN1C(=O)C2(OCCCO2)c2ccccc21 | -7.31
CSCCC(NC(=O)c1ccco1)C(=O)N(C)CC(=O)Nc1c(Cl)cccc1Cl (centres unmarked) | 11.8
O=C(Nc1ccccc1)OCc1cn(-c2ccc(Cl)cc2)nn1 | 22.3
CC[C@@]12C(=O)N(c3ccccc3)C(=O)N1[C@H](c1ccc(Br)cc1)[C@@H]1C(=O)N(C(C)(C)C)C(=O)[C@@H]12 | 4.22
O=C(COc1ccccc1)NCCc1nc2ccccc2[nH]1 | -6.21
C=CCn1c(SCc2nc3ccccc3c(=O)[nH]2)nc2sc3c(c2c1=O)CCCC3 | 2.93
CCc1ccc(NC(=O)CN2CC(c3ccccc3)CC2=O)cc1 (centres unmarked) | -27.6

SMILES | hERG current change (%, negative = inhibition) at 10uM [%]
Cn1ncc2c(Nc3ccc(Cl)c(Cl)c3)ncnc21 | 14.5
Nc1cc(=O)[nH]c(=O)n1-c1ccc(Cl)cc1 | 15.2
CC(C)Oc1cccc(C(=O)NC(=S)Nc2cccc(NC(=O)c3ccccc3Cl)c2)c1 | -11.9
CC(C)(C)OC(=O)N1CCCN(C(=O)Nc2cccc(Cl)c2)CC1 | -4.88
O=C(COC(=O)c1cc([N+](=O)[O-])ccc1NCCO)c1ccccc1 | -15.9
Cc1ccc(SC[C@H](Cc2ccccc2)N2CCN(CCc3ccccc3)CCC2=O)cc1 | -17.9
COc1ccccc1Nc1nnc(SCc2cc(=O)n3ccsc3n2)s1 | -8.42
COc1nnc(-c2ccc(C)c(S(=O)(=O)NCC3CCCO3)c2)c2ccccc12 (centres unmarked) | -69.5
CCO[C@@H]1OC(C(=O)NCc2ccccc2)=C[C@H](c2ccccc2)[C@H]1CCCO | -18.7
COc1cccc(C2CCCCN2Cc2nc(-c3ccc(C)o3)oc2C)c1 (centres unmarked) | -12.5
Cn1c(SCC(=O)N/N=C/C=C\c2ccccc2[N+](=O)[O-])nc2ccccc21 | 10.4
CCN(CC)CC(=O)Nc1ccc(-c2nc3cc(NC(=O)CN(CC)CC)ccc3o2)cc1 | -18.1
O=C(CN1CCC(C(=O)c2ccc(Cl)cc2)CC1)Nc1ccc2c(c1)OCCO2 | -44.9
COc1cccc(CC2(CO)CCCN(Cc3ccccc3Cl)C2)c1 (centres unmarked) | -31.2
NS(=O)(=O)c1cc(C(=O)NC2CCSc3ccccc32)ccc1Cl (centres unmarked) | 7.27
COc1ccc(C[C@H]2NC[C@H](O)[C@H]2OC(C)=O)cc1 | 5.98
Cc1cc(C(=O)N2CCCC(C(=O)c3cccc4ccccc34)C2)nc(C)n1 (centres unmarked) | -2.09
Cc1ccc(C(CNS(=O)(=O)c2ccc(F)cc2)N2CCN(C)CC2)cc1 (centres unmarked) | -58.3
Cc1ccc(OCC(=O)NNC(=O)c2ccc(-n3cncn3)c([N+](=O)[O-])c2)cc1 | -2.51
COc1ccc(-c2[nH]ncc2CN2CCN(c3ccc(F)cc3)CC2)cc1 | -45.7
COc1ccc(S(=O)(=O)NC(C)C(=O)O)cc1 (centres unmarked) | 1.62
O=C(CSc1ccc([N+](=O)[O-])cc1)Nc1cccc(S(=O)(=O)Nc2ccccc2F)c1 | -74.4
CCN(CC)CC(O)CN(c1ccccc1)S(=O)(=O)c1ccc2ccccc2c1.Cl (centres unmarked) | -80.2
O=C(CNC(=O)c1ccccc1Br)N/N=C/c1cccs1 | 4.8
Cl.N#Cc1ccc(OCC(=O)N2CCN(Cc3ccc4c(c3)OCO4)CC2)cc1 | -68.1

SMILES | hERG current change (%, negative = inhibition) at 10uM [%]
COc1ccccc1OCC(=O)N(Cc1nc(-c2ccccc2)no1)C(C)C | -12
C#CCOCCOCCOCCNc1nc(N2CCN(C(=O)CCCCCCCCCCNC(=O)Cn3cc(C[C@@H](C)O)nn3)CC2)nc(N2CCN(C(=O)CCCCCCCCCCNC(=O)[C@H](CCCN=C(N)N)n3cc(C[C@@H](C)CC)nn3)CC2)n1 | 3.82
CCCCN(Cc1ccco1)S(=O)(=O)c1ccc(-c2ccc(=O)[nH]n2)s1 | -27.7
COc1cccc(-c2onc3ccc(C(=O)/C=C/N(C)C)cc23)c1 | -31.4
O=C(CS(=O)(=O)c1cn(CC(=O)N2CCOCC2)c2ccccc12)Nc1ccccc1 | 8.09
O=C(/C=C/c1ccc(Cl)cc1)N1CCN(c2c(Cl)cccc2[N+](=O)[O-])CC1 | -58
O=C(CCNNC(=O)c1ccncc1)NCc1ccccc1 | 9.98
Cc1cc(NC(=O)CCN2CCC(C(N)=O)CC2)ccc1Br | -26.7
CC1(c2ccc(Cl)cc2)NC(=O)N(CC(=O)N2CCN(S(=O)(=O)c3ccccc3)CC2)C1=O (centres unmarked) | -50
O=C(CN1C2CCC1CC(O)(c1cccnc1)C2)Nc1ccc2c(c1)OCO2 (centres unmarked) | -53.1
O=C(Cc1ccccc1)Nc1nnc(-c2cccc([N+](=O)[O-])c2)s1 | 5.44
CCN(Cc1cnn(C)c1)C(=O)c1ccc(OC2CCN(S(=O)(=O)N(C)C)CC2)cc1 | 19.1
C=CCn1c(COc2ccccc2F)nnc1SCC(=O)N1CC(=O)Nc2ccccc21 | -22.6
Cn1nc(C(F)(F)F)c(-c2cccc(C(F)(F)F)c2)c1NC(=O)c1cccnc1 | -6.76
CCN1CCN(CC(=O)Nc2cc(F)ccc2C)CC1 | -46.2
Cc1cc(=O)[nH]c(N/N=C/C(C)c2ccccc2)n1 (centres unmarked) | 7.54
CCC1=C(OC(=O)N(CC)CC)N2C(=O)OC(=NCCc3c[nH]c4ccccc34)[C@]2(C)[C@H]2C1=CC[C@H]1C(=O)N(CC)C(=O)[C@H]12 | -9.68
CCOc1ccc(NC(=O)CN(C)C(=O)C2CCCC2)cc1OCC | 27.8
COc1ccc(C2SCC(=O)N2CC23CC4CC(CC(C4)C2)C3)cc1 (centres unmarked) | 3.15
CC1(C)Cc2c(C#N)c(N3CCOCC3)nc(-c3ccccc3)c2CO1 | -12.1
CSc1ccc(CN2CCN(C3CCCC3)C(CCO)C2)cc1 (centres unmarked) | -53.8
O=C(O)C(=O)O.O=C(c1ccco1)N1CCN(Cc2ccccc2F)CC1 | 3.7
CCOc1ccc(NC(=O)CSc2nc3nc4c(cc3c(=O)n2CC)COC(C)(C)C4)cc1 | 0.831
CC(C)CC(=O)N1CCN(C(=O)c2cccc(F)c2)CC1 | 0.0457
CCN(CC)c1ccc(S(=O)(=O)N(CC)CC)cc1NC(=O)c1cccnc1 | -72.5

SMILES | hERG current change (%, negative = inhibition) at 10uM [%]
Cc1ccc(N(CC(O)CN(C)C)S(=O)(=O)c2ccccc2)cc1.Cl (centres unmarked) | -68.1
Cc1ccc(S(=O)(=O)N(CC(=O)O)Cc2ccccc2F)cc1 | 3.18
CNCc1ccccc1OCc1ccccc1F.Cl | -4.37
Cc1ccc(OCC(=O)N2CCc3ccccc3C2)cc1 | -3.37
CCOC(=O)c1ccc(NC(=S)N(CCCN2CCCC(C)C2)Cc2ccco2)cc1 (centres unmarked) | -70.9
O=C(O)C(=O)O.O=C(c1cccc(Cl)c1)N1CCN(Cc2c[nH]c3ccccc23)CC1 | -20.4
O=C(NNC(=O)c1ccc(-n2cncn2)c([N+](=O)[O-])c1)c1cccc(Cl)c1 | -26.3
Cc1cccc(N2CCN(C(=O)CCNC(=O)Cn3ccc4ccccc4c3=O)CC2)c1C | -55.5
COc1ccc(Cn2nnc3c(=O)[nH]c(C4CCCN(C(=O)c5ccccc5)C4)nc32)cc1 (centres unmarked) | -22.5
O=C(NCc1ccco1)C1CCCN(S(=O)(=O)c2ccc(Cl)cc2)C1 (centres unmarked) | -13.2
Cc1ccc(C)c2c(N)c3c(nc12)CCCCC3.O=C(O)c1cncc(Br)c1 | -88.4
COc1ccc(S(=O)(=O)N2CCCC(C(F)(F)F)C2)cc1 (centres unmarked) | 10.2
CCn1c(=O)c(C(=O)CN2CCOCC2)c(N)n(Cc2ccccc2)c1=O | -19
COc1ccc(CCNCc2c(-c3ccccc3)n(C)c3ccccc23)cc1.O=C(O)C(=O)O | -52.3
COc1cc(CNC2CCCC2)c(Br)cc1OC1CCCC1.Cl | -45.9
Cc1ccc2nc(SCC(=O)Nc3ccc(F)c([N+](=O)[O-])c3)[nH]c2c1 | -2.06
Cc1ccc(-c2n[nH]c(=S)n2/N=C\c2ccco2)cc1 | 24.1
Cc1ccc(C(=O)c2c3ccc([N+](=O)[O-])cc3[n+]([O-])n2CCC[NH3+])cc1.O=C([O-])C(F)(F)F | -65.4
Cc1noc2ncnc(N3CCN(c4cccc(Cl)c4)CC3)c12 | -52
O=C(NC1CC1)C1=C[C@@H](c2ccc(C(F)(F)F)cc2)C[C@@H](OCc2ccc(CO)cc2)O1 | -63.2
O=C(CN(Cc1ccccc1)C(=O)CCC(=O)Nc1ccccn1)NCCc1ccccc1 | -52.4
O=C(CN(C(=O)CCC(=O)Nc1ccccn1)c1ccc2c(c1)OCCO2)NCCc1ccccc1 | 2.29
COCCCNC(=O)c1cccn2c(=O)c3cc4ccccc4cc3nc12 | -42.2
